Here are results for 98 compounds from PubChem BioAssay AID463173 (ICCB-Longwood Screening Facility, Harvard Medical School, 2010).

Structures are written as SMILES. Among all 52,000 compounds or so, about 4,300 (8.3%) were called active. For the sample, actives were picked, then their nearest neighbours and some compounds at random. Unmarked numbers belong to inactive results. Rule as the data show it: active = survival mostly below about 52% (no sharp cut-off); inactive = mostly above about 56%.

For this assay, the system named is DeltatarO mutant. Kind of assay: S. aureus survival, RN4220 and DeltatarO strains – OD600, teichoic acid synthesis inhibitors, primary screen (AID 463173). The note with it: S. aureus RN4220 wild type/DeltatarO growth, OD600, 18 h, hits give low values, screened at 18.75 µg/mL (by protocol).
In the case of `CCCc1cnc2c(c1SCc1ccc(C(F)(F)F)cc1)c(=O)n(C)c(=O)n2C`, the survival was 54%.
To `Oc1ccccc1-c1nc(/C=C/c2ccccc2Cl)nn1-c1ccccc1` belongs 14% (active); to `COc1ccc(NC(=O)Cn2c(=O)n(-c3ccc(OC)cc3)c(=O)c3ccc(C(=O)NCc4ccc(C)cc4)cc32)cc1`, 77%.
Take `COc1ccccc1Oc1nc2c(c(=O)n(C)c(=O)n2C)n1Cc1cccc(Br)c1`: the survival was 40% (active).
For `CCN1c2ccccc2-c2nc(SCC(=O)Nc3cc(F)ccc3F)ncc2S1(=O)=O`, the survival is 118%.
Regarding `N#Cc1ccc(OC(=O)c2cc(-c3ccc4c(c3)OCCO4)on2)cc1`, the survival is 117%.
To `Cc1ccc(NC(=O)Cn2nc(Cc3ccncc3)c3ccccc3c2=O)c(Cl)c1` belongs 66%.
As for `Cc1ccccc1NS(=O)(=O)c1nnc(NC(=O)c2ccccc2C)s1`, the survival is 76%.
With `COc1ccc(OC)c2sc(N3CCN(C(=O)c4ccco4)CC3)nc12` the figure was 87%; with `CCOCCc1nn2c(=O)cc(COC(=O)c3ccc(NC(=O)c4ccc(F)cc4)cc3)nc2s1`, 32% (active).
To `COc1ccc(NC(=O)CN2C(=O)C(=O)c3ccccc32)c(OC)c1` belongs 52% (active); to `CC(C)c1ccc(NC(=O)C2(C)Cc3ccccc3C(=O)O2)cc1` (stereo not drawn), 106%; to `CCOc1ccccc1NC(=O)c1cnn2c(C(F)F)cc(-c3ccccc3)nc12`, 58% (active).
With `Cc1ccc(CNS(=O)(=O)c2cc3c(cc2Cl)NC(=O)CO3)o1` the figure was 106%; with `Cc1ccc(NC(=O)Cn2c(=O)n(CCCCCC(=O)NCc3ccc(F)cc3)c(=O)c3sccc32)c(C)c1`, 66%.
`Cc1nnc2c3ccccc3nc(N3CCN(c4ccccc4)CC3)n12`: the survival is 77%.
To `COc1cc(NC(=O)CC(C)S(=O)(=O)c2ccc3c(c2)CCN3C(C)=O)cc(OC)c1OC` (stereo not drawn) belongs 92%; to `CC1C(=O)NN=C1C(=O)N/N=C\c1cccnc1` (stereo not drawn), 87%.
With `Fc1cc(Br)ccc1Nc1c2c(nc3nc(-c4cccs4)nn13)CCCC2` the figure was 8% (active); with `c1ccc(-c2nc(-c3cccnc3)no2)cc1`, 98%.
With `Cc1ccc(NC(=O)c2cc3c(-c4ccccc4)nn(-c4ccccc4)c3s2)cc1` the figure was 50%; with `CC(C)=NOC1=NS(=O)(=O)c2ccccc21`, 92%; with `CSc1nsc(NC(=O)Nc2ccccc2C(F)(F)F)n1`, 13% (active).
`CCCCCCOc1ccc(-c2nc3ccc(Br)cc3c(=O)o2)cc1`: the survival was 83%.
With `Cc1ccc(C)c(N2CCN(C(=O)NCc3noc4ccccc34)CC2)c1` the figure was 51%.
Take `Cc1cc(NC(=O)CSc2nc3c([nH]c4ccccc43)c(=O)n2-c2cccc(Cl)c2)no1`: the survival is 73%.
With `COc1cccc(-n2cc(C(=O)Nc3cccc(C(F)(F)F)c3)c3ccccc3c2=O)c1` the figure was 61%.
Regarding `CCOc1ccc(-n2nc(CO)c(C(=O)NCc3ccc(Cl)cc3)n2)cc1`, the survival is 43% (active).
To `CCN1CCN(c2cc(C)c3cc(NC(=O)c4ccc(OC)c(OC)c4)ccc3n2)CC1` belongs 44% (active).
To `CC(C)(C)NC(=S)Nc1ccc2nccnc2c1` belongs 65%; to `CCOc1ccc(CNC(=O)c2ccc3c(c2)nc2n3CCC(C)C2)cc1OC` (stereo not drawn), 73%; to `Cc1ccc(C(=O)c2oc3ccccc3c2NC(=O)Cc2coc3c(C)c(C)ccc23)cc1`, 54%.
With `O=C(CO)N/N=C\c1c(F)cccc1Cl` the figure was 51%; with `COc1ccc(NC(=O)c2oc3ccccc3c2NC(=O)c2cc3ccccc3o2)c(OC)c1`, 72%; with `Cc1ccc(OCC(=O)Nc2nnc(S(=O)(=O)N3CCCCCC3)s2)cc1`, 64%.
Regarding `COc1ccc(C)cc1NC(=O)CCNS(=O)(=O)c1cccc2nonc12`, the survival is 43% (active).
With `CCc1ccc(CNC(=O)C2COc3ccccc3C2)cc1` (stereo not drawn) the figure was 81%.
To `O=C(c1cccc(Cl)c1)N1CCC(c2nc3c(nnn3Cc3ccc(F)cc3F)c(=O)[nH]2)CC1` belongs 11% (active); to `CS(=O)(=O)N1CCC(N2CCN(Cc3ccccc3)C(=O)C2=O)CC1`, 91%.
With `COc1ccc(-n2cc(-c3ccc4c(c3)OCO4)n(CC(=O)Nc3cc(Cl)ccc3C)c2=O)cc1` the figure was 73%.
For `COc1ccccc1CCNC(=O)Cc1c(C)c2cc3c(C)coc3cc2oc1=O`, the survival was 68%.
To `CC(C)NC(=O)C1CCN(Cc2ccccc2Cl)CC1` belongs 92%.
To `COC(=O)c1cn(C(C)C(=O)NCc2ccco2)c2ccccc12` (stereo not drawn) belongs 91%; to `COCC(=O)Oc1c(Sc2ccc(C)cc2)c(C)nn1C(C)(C)C`, 78%.
To `Cc1cccc(Cn2c(SCc3ccc(C(=O)NCCc4ccccc4)cc3)nc3cccnc32)c1` belongs 115%; to `COc1ccccc1NC(=O)c1cccc(S(=O)(=O)N2CCCCCC2)c1`, 40% (active); to `Cc1nnc(SCc2cc(=O)c3ccccc3[nH]2)s1`, 125%.
For `CCn1cc(S(=O)(=O)c2cccc(C)c2)c(=O)c2cc(F)c(N3CCCCC3C)cc21` (stereo not drawn), the survival was 83%.
With `Cc1nc(SCC(=O)Nc2ccc(C)c(Cl)c2)cc(-c2ccccc2)n1` the figure was 46%; with `CCOC(=O)c1ccc(NC(=O)CC2Sc3ccc(C(F)(F)F)cc3NC2=O)cc1` (stereo not drawn), 78%.
With `Cc1nn2c(-c3ccco3)ccnc2c1-c1ccc(Br)cc1` the figure was 81%; with `Cc1ccc(-c2cc3c(n2-c2ccc(F)cc2)CC(C)(C)CC3=O)cc1`, 98%.
With `CCC(CC)C(=O)Nc1nnc(S(=O)(=O)N2c3ccccc3CC2C)s1` (stereo not drawn) the figure was 61%; with `Cc1ccc(-n2nc(C)c3c(C(=O)Nc4ccc(Br)c(C)c4)cc(C)nc32)cc1`, 101%; with `Cc1cc(C)c2oc(C(=O)Nc3sc4c(c3C(=O)NCc3ccco3)CCCC4)cc(=O)c2c1`, 82%.
As for `COc1cccc(CNC(=O)Cn2c(SCC(=O)Nc3ccc(C)c(C)c3)nc3ccccc32)c1`, the survival is 87%.
Consider `Cc1cc(NC(=O)c2cccnc2)cc(-c2nc3cc(Cl)ccc3o2)c1O`, for which the survival was 140%.
Regarding `COc1ccc(OC)c(NC(=O)c2c(C)oc3ncnc(N4CCOCC4)c23)c1`, the survival was 134%.
With `CCn1c(CNc2ccc(C)cc2)nnc1SCc1ccccc1` the figure was 115%; with `O=C(NCc1ccc2c(c1)CCN2C(=O)c1ccccc1)Nc1cccc(C(F)(F)F)c1`, 123%.
To `Cc1ccc(C(C(=O)NC2CCCCC2)N(C(=O)C2COc3ccccc3O2)c2ccc3c(c2)OCO3)o1` (stereo not drawn) belongs 77%; to `O=C(NC1CC(=O)N(c2ccc(F)cc2)C1)c1ccc2c(c1)OCO2` (stereo not drawn), 75%.
As for `CCC(=O)Nc1ccccc1-c1nc2ccccc2n(CC(=O)c2ccc(Cl)cc2)c1=O`, the survival is 35% (active).
With `Cc1cc(=O)n2c(C(=O)Nc3ccc(F)c(Cl)c3)c(C(=O)Nc3cccc(C)c3C)sc2n1` the figure was 65%.
Consider `CCOC(=O)c1cnc2c(C)c(C)ccc2c1NCCCCCO`, for which the survival is 84%.
For `Cc1cccc2cc(CN(CCO)S(=O)(=O)c3ccc(Cl)cc3)c(=O)[nH]c12`, the survival was 82%.
With `CC1CCN(C(=O)Cn2c(SCC(=O)NC(C)(C)C)nc3ccccc32)CC1` the figure was 92%; with `Cc1ccc2c(c1)-c1ncc(C(=O)c3ccccc3O)cc1CO2`, 3% (active); with `CCN(C(=O)c1ccc2c(c1)N(Cc1cccc(Cl)c1)C(=O)c1ccccc1S2=O)c1ccccc1` (stereo not drawn), 32% (active).
With `COCc1cc(C)nc2sc3c(=O)n(-c4cc(C)ccc4C)nnc3c12` the figure was 87%.
With `CCN(CCCNC(=O)c1ccc(Sc2ccc(Cl)cc2)c(NC(C)=O)c1)c1cccc(C)c1` the figure was 89%; with `COc1cccc(NC(=O)Cn2cnc3c(nc4n3CCCCC4)c2=O)c1`, 76%.
On to `COc1ccccc1NC(=O)C1=C(C)Nc2nc3ccccc3n2C1c1cccc(OC)c1OC` (stereo not drawn), for which the survival was 70%.
With `CCCCn1c(NCc2cc(Br)ccc2O)nc2ccccc21` the figure was 42% (active).
To `CCOc1ccccc1CNC(=O)C1CCN(c2nnc(C)c3c(C)n(-c4ccc(C)cc4)nc23)CC1` belongs 68%.
To `CN(C)c1ccc(CNC(=O)c2cnc3sc(N4CCCC4)nn3c2=O)cc1` belongs 67%.
For `Cc1cccc(N2CCN(S(=O)(=O)c3cn(C)c(C)n3)CC2)c1C`, the survival was 0% (active).
In the case of `CC(=O)Nc1cccc(NC(=O)C2CCCN2C(=O)Nc2ccccc2Cl)c1` (stereo not drawn), the survival was 113%.
To `O=C(CN1CCN(Cc2ccccc2Cl)C1=O)NCCc1ccc(Cl)cc1` belongs 49%; to `CCOCCCn1c(SCC(=O)Nc2cc(C)ccc2C)nc2c(oc3ccccc32)c1=O`, 90%; to `COc1cccc(Cn2c(=O)cc(C)c3c(C)nn(C)c32)c1`, 89%.
Turning to `COc1ccccc1N1CCN(C(=O)c2cc(-c3ccccc3O)on2)CC1`, the survival was 61%.
With `COc1ccc(-c2c(C)nn3c(-c4ccccc4)cc(C)nc23)cc1OC` the figure was 38% (active).
To `C/C=N/NC(=O)c1ccccc1` belongs 93%.
To `COc1ccc(N2CCN(C(=O)c3cc4c(-c5ccccc5F)nn(C)c4s3)CC2)cc1` belongs 65%; to `COc1cc(C(=O)NCCOc2ccc(C)c(C)c2)cc(OC)c1OC`, 98%; to `Cc1ccc(Cn2c(=O)c3ccccc3n3c(-c4ccccc4)nnc23)cc1`, 86%.
As for `Cn1cc(CN(C(=O)Nc2ccccc2)C2CCCCC2)c2ccccc21`, the survival is -14% (active).
With `CC1=C(c2ccc(Cl)cc2)S(=O)(=O)N=C1N1CCN(c2cccc(C(F)(F)F)c2)CC1` the figure was 71%.
With `CSc1cccc(NC(=O)C(c2ccccc2)N2Cc3ccccc3C2=O)c1` (stereo not drawn) the figure was 88%; with `O=C(CSc1nc2ccccc2n1Cc1ccccc1)NCc1ccccc1`, 95%.
To `Cc1ccccc1C(=O)Nc1cccc(C(=O)OCc2cc(=O)n3ccsc3n2)c1` belongs 72%.
With `Cn1c(=O)c2c(nc(SCC(=O)Nc3ccccc3F)n2Cc2ccccc2F)n(C)c1=O`, the survival is 65%.
Take `CCc1ccc(NC(=O)c2sc3nc4c(cc3c2N)CN(CC)CC4)cc1`: the survival was 49% (active).
To `CC(=O)Nc1ccc(S(=O)(=O)N2CCC(c3nnnn3-c3ccccc3)CC2)cc1` belongs 76%.
To `COc1ccc(CCNC(=O)c2ccc(Cn3c(SCc4ccccc4)nc4cccnc43)cc2)cc1` belongs 92%; to `O=C(NC1CCCC1)c1ccc2c(c1)OCO2`, 69%; to `CCN1CCN(c2oc(-c3ccc(COc4ccc(OC)cc4)o3)nc2C#N)CC1`, 49% (active).
